Molecules are shown by their SMILES.

The assay addresses AMP-activated protein kinase, AMPK (Homo sapiens) (UniProt P54646+O43741+P54619+Q9UGJ0+Q9Y478+Q13131+Q9UGI9). The assay can be described thus: AMP-dependent Kinase enzyme assay. An in vitro enzyme assay that detects ADP turnover that is directly proportional to AMPK activity. This uses naive AMPK that is activated during the assay with MK-8722. The class given is functional. More on the design: scale not given: direction of the effect not stated beside the values. The conditions noted are these: 30 µM.
Regarding `CCC(NC(=O)C(C)C)c1ccccc1C` (stereo not given), the Percent Effect came out at 8.49%.
The same measure for `COc1ccc(C2CCN(CCCC#N)CC2)cc1`: 3.86%.
To `CCC[C@@H]1CN(Cc2ccc(C(F)(F)F)nc2)C[C@H]1C(=O)O` belongs -4.32%; to `COc1cccc(OCC2CCCN(c3cc(C(N)=O)ccn3)C2)c1` (stereo not given), 4.97%.
The same measure for `COc1ccc(CN(C)Cc2c(C)noc2C)c(Cl)c1OC`: 6%.
For `COc1ncc(CN2CCC3(CCNC(=O)CC3)CC2)cn1`, the Percent Effect is -1.6%.
For `CC(=O)c1cccc(OC(C)C(=O)Nc2cnn(CCN(C)C)c2)c1` (stereo not given), the Percent Effect is -0.8%.
As to `COc1cccc2c1OCC(C(=O)NCc1ncc3c(n1)CCC3)C2` (stereo not given), the Percent Effect was 6.59%.
Take `Cc1cc(-n2cccn2)ccc1CN1C[C@@H](CN(C)C)[C@@H](CO)C1`: the Percent Effect was -2%.
To `COc1cccc(-c2nc(CNCc3cccnc3)cs2)c1` belongs -1.6%; to `O=S(=O)(NCC1(c2cccs2)CCOCC1)c1ccc2c(c1)OCCO2`, -2.31%.
To `COc1c(C)cnc(CN2CCn3c(nnc3C3CC3)C2)c1C` belongs 8.46%; to `COCC(C)NC(=O)N1CCN(S(C)(=O)=O)CC1` (stereo not given), 11.4%; to `CSC1(CNC(=O)N(C)Cc2sccc2C)CCOCC1`, -7.94%.
In the case of `O=C(CN1CCC(c2nnc(C(F)(F)F)o2)CC1)Nc1cccc(Cl)c1`, the Percent Effect was -5.71%.
The same measure for `CS(=O)(=O)NC(=O)c1ccn(-c2ccc(Cl)c(Cl)c2)n1`: 4.97%; for `CCc1ccc(CCC(=O)N2CCC(=O)Nc3cccnc32)cc1`: 0.539%; for `COc1ccc(C(C)NCCc2ccc(NC(C)=O)cc2)cc1F` (stereo not given): 5.54%.
On to `c1ccc2oc(N3CCC(c4nncn4C4CC4)CC3)nc2c1`, for which the Percent Effect stood at 8.44%.
The same measure for `Cc1cccc(CN2CCOCC2c2[nH]ncc2C)n1` (stereo not given): 16.3%.
To `COc1cccc2c1CCCCN2C(=O)c1oc(C)nc1C` belongs 5.74%.
The same measure for `N#CCCN(CCC#N)C(=O)c1cccc(N2CCNC2=O)c1`: -2.85%; for `O=C(Cc1cccs1)NCc1ccnc(C2CCCOC2)n1` (stereo not given): 12.2%; for `CC1(C)CC(C(=O)N2CCC3(CCC(=O)N(C4CC4)C3)CC2)CCO1` (stereo not given): -0.458%.
As to `Cc1nc(OCC(=O)N2CCCC2)cc(-n2cccn2)n1`, the Percent Effect was 3.39%.
On to `COc1ccc2c(c1)CCCN2C(=O)NC1CCCCNC1=O` (stereo not given), for which the Percent Effect was 2.81%.
As for `CC(C)c1noc(C(C)N2CCN(Cc3noc(C4CC4)n3)CC2)n1` (stereo not given), the Percent Effect was -0.511%.
As for `NC(=O)[C@@H]1Cc2ccccc2N1C(=O)C1CC(c2ccccc2)=NO1` (stereo not given in full), the Percent Effect came out at 11.5%.
To `CC(C)(C)c1nc(CNc2cc3c(cc2Cl)NC(=O)CO3)no1` belongs 2.92%; to `c1ccc2oc(C3CCN(Cc4ncon4)CC3)nc2c1`, -10.5%; to `O=C1NC(C(=O)NCc2cccnc2Oc2ccc(F)cc2F)CO1` (stereo not given), 5.7%.
On to `COc1cc(C(=O)O)ccc1OCC(=O)NCCc1ccccc1`, for which the Percent Effect was 2.55%.
For the compound `CCC(=O)Nc1cccc(OCC(=O)N(C)CCCC2CCCO2)c1` (stereo not given), the Percent Effect came to 11.8%.
For `COCCN(C)Cc1cc(Cl)ccc1OCC(O)CN1CCCCCC1` (stereo not given), the Percent Effect is -8.12%.
Take `Cc1n[nH]c(C)c1CCN(C)c1ccc(-c2nc(C3CC3)no2)cn1`: the Percent Effect is -6.17%.
The same measure for `Cc1cc(NCCc2c(C)n[nH]c2C)nc(-c2cccnc2)n1`: -4.66%; for `Cn1cc(S(=O)(=O)N(CC(F)(F)F)C2CC2)cc1C(N)=O`: 1.54%; for `Cc1nc(-n2nc(-c3cccs3)cc2N)[nH]c(=O)c1C`: -14.4%.
The same measure for `Cc1ccccc1C(=O)NC[C@@H]1CCN(C(=O)c2cccn2C)C[C@H]1O`: -3.19%.
The same measure for `COc1ccsc1C(=O)NC1CCN(c2cccc(F)c2)CC1`: -1.16%.

The record behind these values is ChEMBL document CHEMBL3988442, “University of Dundee, Small-Polar-MMV Screening Library” (2021).
